Source: PubChem BioAssay
An excerpt weighted towards active compounds, which were near 3.7% of everything screened.
GDH-TPI counter-1 = inhibits GDH-TPI coupling enzymes, artifact for Mtb FBA screen; GDH-TPI coupled enzyme counterscreen, NADH absorbance; inhibition, % at 4.8 µM; 360,000 tested, 1.2% active; in the data active = inhibition above about 30%;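 note: 0% = DMSO wells and 100% = wells lacking the enzyme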
Rv3671c inh = Rv3671c (M. tuberculosis) protease inhibition | P9WHR9 | AID 2606 | 320,000 tested, 0.048% active | inhibition, % at 5.96 µM; in the data active = inhibition above about 38%;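 note: extracellular domain of Rv3671c used as enzyme; 0% = enzyme with DMSO and 100% = no enzyme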
FadD28 binding = inhibitors of Mycobacterium tuberculosis FadD28 bisubstrate binding. FadD28 bisubstrate probe binding, fluorescence polarization. inhibition, % at 12.5 µM. 360,000 tested, 0.22% active. AID 588549; in the data active = inhibition above about 8.5%, passing the limit was not always enough
Mtb bLac sens = beta-lactam sensitization of Mtb H37Rv. M. tuberculosis H37Rv growth with meropenem, percent inhibition. 330,000 tested, 0.27% active. inhibition, % at 25 µM; call rule not given here;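 note: growth measured after seven days incubation then overnight dye step; 0% = bacteria only wells and 100% = bacteria with antibiotic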
UGM FP inh = Mtb UDP-galactopyranose mutase inhibition; inhibition, % at 10 µM; 320,000 tested, 0.06% active; purified UGM, fluorescence polarization probe displacement; P9WIQ1; in the data active = inhibition above about 10%, passing the limit was not always enough
Target sequence (P9WIQ1 whole entry, looked up): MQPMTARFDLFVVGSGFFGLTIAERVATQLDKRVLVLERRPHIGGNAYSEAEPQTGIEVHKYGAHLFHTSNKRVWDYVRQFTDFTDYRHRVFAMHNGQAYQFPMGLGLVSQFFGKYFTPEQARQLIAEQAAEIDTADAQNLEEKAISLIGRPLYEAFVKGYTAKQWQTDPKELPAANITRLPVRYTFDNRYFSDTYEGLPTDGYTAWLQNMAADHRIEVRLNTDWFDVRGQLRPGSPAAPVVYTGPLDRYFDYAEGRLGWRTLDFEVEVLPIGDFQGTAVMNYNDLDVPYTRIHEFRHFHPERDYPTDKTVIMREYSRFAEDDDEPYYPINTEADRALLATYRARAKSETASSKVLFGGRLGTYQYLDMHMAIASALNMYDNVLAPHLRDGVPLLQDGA
Mtb FBA inh = inhibitors of M. tuberculosis fructose-bisphosphate aldolase; 360,000 tested, 2.3% active; purified M. tuberculosis FBA, fluorescence read-out; inhibition, % at 1 µM; P9WQA3;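 note: 0% = vehicle and 100% = reference inhibitor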
Mtb FBA inh conf = Mtb FBA inhibition, confirmed | 5,600 tested, 78% active | inhibition, % at 1 µM | AID 651616 | purified M. tuberculosis FBA, fluorescence read-out | shares compounds with Mtb FBA inh;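 note: 0% = vehicle wells and 100% = reference inhibitor wells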
GDH-TPI counter-2 = GDH-TPI inhibition counter-screen for FBA inhibitors. shares compounds with Mtb FBA inh. GDH-TPI coupled enzyme counterscreen, fluorescence. inhibition, % at 1 µM. 5,600 tested, 81% active. AID 652141; in the data active = inhibition above about 10%
* hit, by the source's call; ? = inconclusive; nt = not tested or not shown; + = active, no number. Cut-off read from the data, not from the text of the source, unless noted: active = inhibition above about 27%; inactive = the rest.

SMILES	GDH-TPI counter-1	Rv3671c inh	FadD28 binding	Mtb bLac sens	UGM FP inh	Mtb FBA inh	Mtb FBA inh conf	GDH-TPI counter-2
O=C(CN(c1ccc(F)cc1)S(=O)(=O)c1ccccc1)Nc1ccccc1C(=O)O	1	-7	-4	-5	-1	5	nt	nt
COc1ccccc1N(Cc1ccccc1)S(=O)(=O)c1cccc(C(=O)Nc2cc(C)ccn2)c1	-1	-27	-2	-19	-2	0	nt	nt
N/C(=N\OC(=O)c1ccoc1)c1ccc(Br)cc1	-3	-6	-4	-7	0	38*	155*	150*
COc1cccc(CNC(=O)c2ccccc2N)c1	6	4	2	-4	1	63*	59*	54*
CCc1c(C)nc2ncnn2c1N1CCCC(C(=O)Nc2cc(F)ccc2C)C1 (stereo unspecified)	16	-7	0	-3	-2	28*	8	0
O=C(NNC(=O)c1cc(Cl)ccc1O)c1ccc(NS(=O)(=O)c2cccs2)cc1	13	-3	6	6	3	29*	+	+
CC(Oc1cccc(Br)c1)C(=O)NNC(=O)CCS(=O)(=O)c1ccccc1 (stereo unspecified)	4	-1	-2	2	-1	0	nt	nt
CC(C)c1ccc(C(=O)Nc2ccc(CN3CCOCC3)cc2)cc1	4	1	0	1	-3	69*	196*	191*
CCOc1cccc(-c2cnc3cccnn23)c1	16	nt	-4	nt	nt	73*	-3	-6
CCN(CC)CCN1C(=O)c2ccccc2NC1c1ccc(C)cc1 (stereo unspecified)	10	1	-2	?	1	79*	63*	38*
NS(=O)(=O)c1cc(C(=O)OCC(=O)Nc2ccc3c(c2)OCO3)ccc1Cl	2	2	1	5	-1	0	nt	nt
Cc1cc(C(=O)COc2ccc(Br)cc2F)c(C)n1CC1CCCO1 (stereo unspecified)	-7	nt	-3	nt	nt	0	nt	nt
COc1ccc(-c2sc3cc4c(cc3c2C#CCO)OCO4)cc1	3	2	4	63	2	10	nt	nt
CCN(CC(=O)NCc1ccc(Cl)cc1)C(=O)/C=C/c1cc(OC)c(OC)c(OC)c1	12	4	-4	3	2	16	nt	nt
O=C(N/N=C1/C(=O)c2cccc3cccc1c23)c1ccc(Cl)cc1	8	1	1	99	-1	80*	79*	62*
Cc1c(OC(C)C(=O)O)ccc2c(-c3ccccc3)cc(=O)oc12 (stereo unspecified)	19	0	-1	-2	4	35*	55*	39*
O=C(OCC(=O)N1CCC(Cc2ccccc2)CC1)c1ccccc1NCCO	7	7	1	3	1	80*	47*	29*
O=C1CCCN1CCCNc1nc2c(S(=O)(=O)c3ccccc3)nnn2c2ccc(Cl)cc12	-1	-7	-3	-1	-2	41*	1	-2
CCOCCCn1c(N)c(C(=O)Nc2sc3c(c2C(=O)OC)CCCC3)c2nc3ccccc3nc21	22	-2	-2	6	0	46*	188*	153*
COc1cc(C(C)=O)ccc1OCCCOc1cccc2cccnc12	7	0	-2	3	-2	1	nt	nt
Cc1cc(=O)[nH]c(NN=C2C3CC4CC(C3)CC2C4)n1	11	-5	1	-8	1	-1	nt	nt
CCCc1cc(=O)oc2cc(C)cc(OCC(=O)NCc3cccnc3)c12	1	-1	-4	0	-2	76*	+	+
O=C(CCC1CCCC1)Nc1cc(C(F)(F)F)ccc1N1CCOCC1	3	-4	0	-2	3	3	nt	nt
CCCCCCNC(=O)N[C@H](C(=O)NCCC[C@H]1CN2C(=NC[C@H]2C)N1CCC(c1ccccc1)c1ccccc1)C(C)O (stereo partly specified)	nt	-8	nt	91	-2	nt	nt	nt
COc1ccc(S(=O)(=O)NCCC(=O)OCc2cc(=O)oc3cc(C)ccc23)cc1[N+](=O)[O-]	6	nt	-4	nt	nt	1	nt	nt
SMILES	GDH-TPI counter-1	Rv3671c inh	FadD28 binding	Mtb bLac sens	UGM FP inh	Mtb FBA inh	Mtb FBA inh conf	GDH-TPI counter-2
O=C(O)CCC(=O)NN1C(=O)c2ccccc2NC1c1ccc(F)cc1 (stereo unspecified)	3	5	-1	-5	1	40*	127*	95*
CCOc1ccc(-c2cc(C(=O)N3CCCC3)c3ccccc3n2)cc1	9	1	-3	?	-4	91*	152*	131*
O=C(C[C@H]1C(=O)N(c2ccccc2)C[C@@H]1Cc1ccccc1)Nc1ccccc1	10	nt	-2	nt	nt	-3	nt	nt
Cc1cc(C)c2cc(C#N)c(NCCCNC(=O)c3cccnc3)nc2c1	10	nt	-1	nt	nt	47*	32*	30*
CCCCS(=O)(=O)NC(=O)C1(C)CCN1C(=O)C/C=C/c1ccccc1 (stereo unspecified)	-7	nt	1	nt	nt	4	nt	nt
O=C(CSc1nc2nc(-c3cccs3)cc(C(F)(F)F)c2c(=O)[nH]1)Nc1ccc(F)c(F)c1	11	-99	-2	19	-1	20	nt	nt
Cc1ccc(S(=O)(=O)c2cc3c(=O)n4ccccc4nc3n(Cc3ccco3)c2=N)cc1	35*	-23	-4	-12	1	87*	+	+
O=C(COC(=O)c1ccc(O)cc1)NC(=O)NCc1ccccc1	7	-4	-3	-1	-3	2	nt	nt
c1ccc(CNc2ccccn2)cc1	1	-5	0	1	1	3	nt	nt
O=C(OCc1cc(=O)oc2cc(O)ccc12)c1cc(S(=O)(=O)N2CCOCC2)ccc1F	20	-12	-1	4	1	41*	-1	-5
CCN1CC=C2C(C#N)=C(N)C(C#N)(C#N)C(CCc3ccccc3)C2C1 (stereo unspecified)	8	6	-1	-3	10	36*	74*	65*
COc1ccc(N2CCN(C(=O)COC(=O)c3cccc(OC)c3O)CC2)cc1	9	5	-2	2	-3	-2	nt	nt
O=c1ccn([C@@H]2O[C@H](CNCc3cccn3-c3ccncc3)[C@@H](O)[C@H]2O)c(=O)[nH]1	nt	nt	-2	nt	nt	0	nt	nt
CCc1cc(=O)oc2cc(C)cc(OCC(=O)NC3CC3)c12	9	2	-3	-8	1	65*	21	22*
COc1cccc2c(=O)ccoc12	-7	0	-4	0	-1	17	nt	nt
COc1cccc(CNC(=S)Nc2ccc3c(c2)c(=O)n(C)n3C)c1	15	nt	1	nt	nt	26	nt	nt
O=C(CCc1ccccc1)Nc1cccc(S(=O)(=O)N2CCOCC2)c1	-6	6	-3	0	-1	0	nt	nt
CCCn1c(CCC(=O)O)ccc1-c1cccs1	10	1	-2	61	1	35*	98*	84*
Cc1ccc(C(=O)Nc2ccccc2C(=O)N2CC(C)OC(C)C2)cc1 (stereo unspecified)	10	nt	0	nt	nt	3	nt	nt
NC(=O)c1ccccc1NC(=O)Nc1cccc(Cl)c1	-2	8	-4	-12	-1	4	nt	nt
